What follows are compounds tested on HepG2 (assay: GSK_TCMDC: Percent inhibition of human HepG2 cell line. Test compounds present at 10uM.).
Type: functional

Which Inhibition does the source give for `O=C(Nc1ccncc1)c1cc(C(=O)Nc2ccncc2)cc([N+](=O)[O-])c1` here?
The Inhibition was 1%.

With `O=C(Nc1cccc(-c2ccc(CN3CCNCC3)cc2)c1)c1cccc(Cl)c1.O=C(O)C(F)(F)F` as the compound, how does the Inhibition read?
The Inhibition was 30%.

`Cl.Oc1cccc(-c2nc3cc(C4=NC5CCCCC5N4)ccc3[nH]2)c1` (stereo not given) was tested. Which Inhibition did it give?
Its Inhibition is 0%.

Which Inhibition does the source give for `COCCn1c(-c2cccc(Cl)c2)nn(-c2ccc([N+](=O)[O-])cc2C#N)c1=S` here?
The Inhibition was 7%.

Which Inhibition does the source give for `COc1ccc(OCCCN2CCCCC2)cc1S(=O)(=O)c1ccc(OCc2ccc(C(F)(F)F)cc2)cc1.Cl` here?
Its Inhibition is 52%.

Which Inhibition does the source give for `C/C=C/COc1ccc(-c2c(C)[nH]c(C)c(Cl)c2=O)cc1` here?
The Inhibition was 0%.

How did the Inhibition turn out when `O=C(c1cc2ccccc2o1)N1CCc2cc3nccc(N4CCN5CCC[C@H]5C4)c3cc21` was run?
The Inhibition was 62%.

`CCc1c[nH]c2c(N(c3ccccc3)S(C)(=O)=O)cc(C(=O)N[C@@H](Cc3ccccc3)[C@H](O)CNCc3cccc(C(F)(F)F)c3)cc12.O=CO` was tested. Which Inhibition did it give?
Its Inhibition is 20%.

For `CC(C)COc1ccc(Cl)cc1Cc1ccc(-c2nc3cc(N4CCN(C)CC4)ccc3[nH]2)o1.Cl`, which Inhibition is on record?
The Inhibition was 6%.

How did the Inhibition turn out when `CCN(CC(C)O)C(=O)c1ccc(-c2cccc(-c3nc4cccc(C)c4[nH]3)c2)cc1` (stereo not given) was run?
Its Inhibition is 28%.

Which Inhibition does the source give for `Cc1ccc2[nH]c(-c3cc(-c4cccc(CCN5CCOCC5)c4)cnc3N)nc2c1.O=C(O)C(F)(F)F` here?
Its Inhibition is 50%.

How did the Inhibition turn out when `CCOCCCNc1nc2cc(OC)c(OC)cc2c2nc(-c3ccccc3)nn12` was run?
The Inhibition was 10%.

Which Inhibition does the source give for `CC(C)Cn1c(Sc2ccc(C#N)c([N+](=O)[O-])c2)nnc1-c1ccc(N(C)C)cc1` here?
Its Inhibition is 4%.

With `COc1cc2c(cc1N(C(C)C)S(=O)(=O)c1sc3ccc(Cl)cc3c1C)CCNCC2.Cl` as the compound, how does the Inhibition read?
The Inhibition was 98%.

Which Inhibition does the source give for `CC(=O)Nc1ncc(C(=O)Nc2cccc(-c3cccc(-c4nc5cc(F)ccc5[nH]4)c3)c2)s1` here?
The Inhibition was 27%.

How did the Inhibition turn out when `CC1(CCN2CCC(c3c[nH]c4cnccc34)CC2)CCCc2c(Br)cccc2C1=O.Cl` (stereo not given) was run?
The Inhibition was 14%.

With `CN(C)CCCNc1nccc(N(C)c2ccc(NC(=O)Nc3cc(C(F)(F)F)ccc3F)cc2)n1.O=C(O)C(F)(F)F` as the compound, how does the Inhibition read?
Its Inhibition is 97%.

Which Inhibition does the source give for `CCCCSc1nc2c(c(=O)n1Cc1ccco1)C1(CCCCC1)Cc1ccccc1-2` here?
The Inhibition was 13%.

How did the Inhibition turn out when `O=c1ccccn1CCCC1CCCCN1` (stereo not given) was run?
Its Inhibition is 0%.

Which Inhibition does the source give for `COc1cc(-c2nc3c4ccccc4c4ccccc4c3[nH]2)cc(OC)c1OC` here?
Its Inhibition is 4%.

`O=C(O)C1CC(=O)N(c2ccc(Cl)cc2)C1` (stereo not given) was tested. Which Inhibition did it give?
The Inhibition was 51%.

Which Inhibition does the source give for `NCC1CCCN1Cc1ccc(-c2ccc(-c3nc4cc(F)ccc4[nH]3)cc2)cc1.O=C(O)C(F)(F)F` (stereo not given) here?
Its Inhibition is 31%.

With `Oc1cccc(Nc2nc(NCc3ccccc3)c3ccccc3n2)c1` as the compound, how does the Inhibition read?
Its Inhibition is 21%.

`Cc1cccc2nc(-c3cccc(-c4cccc(CNCCCN5CCCC5=O)c4)c3)[nH]c12.O=C(O)C(F)(F)F` was tested. Which Inhibition did it give?
Its Inhibition is 9%.

For `NC(=O)c1ccsc1NC(=O)CNC(c1ccc(F)cc1)c1cccs1` (stereo not given), which Inhibition is on record?
The Inhibition was 31%.

How did the Inhibition turn out when `O=C(NCC1CCN(C/C=C/c2ccccc2)CC1)Nc1ccc(Oc2ccccc2)cc1` was run?
The Inhibition was 40%.

Which Inhibition does the source give for `Cc1cc(NC(=O)c2ccco2)ccc1OC1CCN(Cc2ccccc2)CC1.O=C(O)C(F)(F)F` here?
Its Inhibition is 3%.

Which Inhibition does the source give for `O=C(Nc1ccc(OC2CCN(Cc3ccccc3)CC2)c(Cl)c1)c1cccs1.O=C(O)C(F)(F)F` here?
Its Inhibition is 2%.

With `Cc1ccccc1C1CCN(C2CCC(NC(=O)/C=C/c3cccc(F)c3)CC2)CC1` (stereo not given) as the compound, how does the Inhibition read?
The Inhibition was 46%.

For `Cc1cc(NC(=O)Nc2ccc3ccn(C)c3c2)c2ccccc2n1`, which Inhibition is on record?
Its Inhibition is 11%.

For `CCc1c(CCNCCCCCNCCc2ccc(OC)c(OC)c2CC)ccc(OC)c1OC.Cl`, which Inhibition is on record?
The Inhibition was 59%.

Which Inhibition does the source give for `CC(=O)N(C)C1CCN(Cc2cccc(-c3ccc(-c4nc5cc(F)ccc5[nH]4)cc3)c2)C1.O=C(O)C(F)(F)F` (stereo not given) here?
Its Inhibition is 24%.

For `Nc1c2c(nc3ccccc13)C(=Cc1ccc(O)cc1)CCC2`, which Inhibition is on record?
Its Inhibition is 9%.

For `Cn1cncc1C(=O)Nc1cccc(-c2cccc(-c3nc4ccccc4[nH]3)c2)c1`, which Inhibition is on record?
Its Inhibition is 9%.

How did the Inhibition turn out when `O=c1cnc2ccc(F)cc2n1CCN1CCC(NCc2cc(-c3ccccc3)cs2)CC1` was run?
The Inhibition was 0%.

With `CC1(C)N=C(N)N=C(NOCCCCCCONC2=NC(N)=NC(C)(C)N2)N1` as the compound, how does the Inhibition read?
The Inhibition was 34%.

For `CCn1cnc2c(Nc3cccc([N+](=O)[O-])c3)nc(N3CCC(N4CCCCC4)CC3)nc21`, which Inhibition is on record?
Its Inhibition is 31%.

For `Cn1nc(-c2cccc(CNC3CCc4ccccc43)c2)c2cnc(NC3CCCC3)nc21` (stereo not given), which Inhibition is on record?
The Inhibition was 14%.

For `CCOc1cc(NC(=O)Nc2ccnc3ccccc23)cc(OC)c1.Cl`, which Inhibition is on record?
The Inhibition was 0%.

With `O=C(NCCCCN1CCC(c2ccc3c(c2OCC(O)c2ccc(Cl)cc2)CCCC3)CC1)c1ccc(-c2ccc(C(F)(F)F)cc2)cc1` (stereo not given) as the compound, how does the Inhibition read?
Its Inhibition is 100%.
